Compound activity deposited in PubChem by National Center for Advancing Translational Sciences (NCATS).
Sampled rows, rich in hits. Any-hit rate of the full collection: about 7.3%.
Rab9 promoter act: qHTS Assay for Rab9 Promoter Activators | Potency, µM (doses to about 9.22 µM), for inactives: at the top dose activation, negative = inhibition, actives largely listed as activators | hit rate 2.8% among 320,000 | Huh7 Rab9 promoter-luciferase reporter, luminescence, 24 h; further: % of control where 0% means no effect; nearly all actives have a fitted effect of over 60% in size
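Huh7 cells stably carrying a Rab9 promoter-luciferase reporter, 1500 cells per well in OP-MEM I with 10% FBS, treated with compound 24 hours at 37C. Luciferase activity read by luminescence after 10 minutes with Amplite reagent.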
SMN2 splice enh: qHTS Assay for Enhancers of SMN2 Splice Variant Expression. HEK293 SMN2-luciferase splicing reporter, luminescence, 30-36 h. Potency, µM (doses to about 46.1 µM), for inactives: at the highest dose activity change, positive = activation, actives largely listed as activators. hit rate 2.8% among 210,000. AID 1458, 2008; further: % of control where 0% means no effect; nearly all actives have a fitted effect of over 55% in size
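qHTS luciferase splicing reporter: luminescence rises when SMN2 exon 7 is included in transfected HEK293 cells. Compound exposure lasted 30-36 h at 37C, with 4.5 mM final sodium butyrate as control, followed by a ONE-Glo read.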
ELG1 genotox: qHTS screen for small molecules that induce genotoxicity in human embryonic kidney (HEK293T) cells expressing luciferase-tagged ELG1; HEK293T ELG1-luciferase reporter, luminescence, 16 h; Potency, µM (doses to about 46 µM), for the others: at the top dose activity change, positive = activation, most hits filed as activators; hit rate 1.3% among 330,000; AID 504466, 2011; further: % of control where 0% means no effect; nearly all actives have a fitted effect of over 60% in size
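Reporter readout depends on ELG1 protein level, which increases with genetic stress. After 16 hr compound exposure at 37 °C, luciferase activity was quantified using ONE-Glo.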
FLuc modulator: qHTS profiling assay for firefly luciferase inhibitor/activator using purifed enzyme and Km concentrations of substrates (counterscreen for miR-21 project); purified FLuc, Km substrates, luminescence inhibition; Luciferin 4-monooxygenase (Photinus pyralis), P08659; Potency, µM (doses to about 57.5 µM), for the others: top-dose activity change, negative = inhibition, actives largely listed as inhibitors; hit rate 6.9% among 360,000;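 further: plate controls were vehicle for no effect and reference inhibitor for full effect; nearly all actives have a fitted effect of over 55% in size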
Target sequence (P08659 whole entry, looked up): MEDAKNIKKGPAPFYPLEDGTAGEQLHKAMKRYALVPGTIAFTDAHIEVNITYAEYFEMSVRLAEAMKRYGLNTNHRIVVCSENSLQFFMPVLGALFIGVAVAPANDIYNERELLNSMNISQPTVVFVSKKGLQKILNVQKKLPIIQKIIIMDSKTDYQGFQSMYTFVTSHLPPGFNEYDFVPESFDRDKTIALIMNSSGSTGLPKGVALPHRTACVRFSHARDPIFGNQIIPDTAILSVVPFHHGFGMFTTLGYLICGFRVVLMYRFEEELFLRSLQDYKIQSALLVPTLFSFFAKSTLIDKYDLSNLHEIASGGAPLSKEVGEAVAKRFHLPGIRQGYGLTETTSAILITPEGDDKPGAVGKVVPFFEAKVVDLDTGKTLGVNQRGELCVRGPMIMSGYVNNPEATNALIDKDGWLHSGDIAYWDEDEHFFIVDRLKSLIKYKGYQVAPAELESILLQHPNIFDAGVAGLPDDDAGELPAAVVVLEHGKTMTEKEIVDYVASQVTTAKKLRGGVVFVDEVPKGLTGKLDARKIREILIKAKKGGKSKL
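Biochemical qHTS of compounds, final roughly 60 µM downward over six points, against 10 nM purified firefly luciferase using Km concentrations of substrates (10 uM D-luciferin, 10 uM ATP) in Tris acetate pH 7.5 buffer; luminescence output.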
KinaseGlo FLuc: Counterscreen for Luciferase (Kinase-Glo TM) Inhibition. Luciferin 4-monooxygenase (Photuris pensylvanica), Q27757. Kinase-Glo luciferase, ATP luminescence, 8 min. Potency, µM (series often up to 38.3 µM), inactives show at the highest dose activity change, negative = inhibition, hits mostly inhibitors. hit rate 0.28% among 200,000; further: on the % scale 0 is the no-effect control and ±100 the full control effect; nearly all actives have a fitted effect of over 60% in size
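Light output from Kinase-Glo luciferase with luciferin and 10 uM ATP in 50 mM imidazole pH 7.2, KCl, MgCl2, Tween 20, BSA; compound pin-delivered, 8-min ambient incubation, then luminescence read.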
NPC1 promoter act: qHTS Assay for NPC1 Promoter Activators; Huh7 NPC1 promoter luciferase reporter, 24 h; Potency, µM (top dose mostly 9.22 µM), for inactives: at the top dose activation, hits mostly activators; hit rate 2.4% among 320,000; AID 485313, 2010; further: % of control where 0% means no effect; nearly all actives have a fitted effect of over 60% in size
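Huh7 cells stably carrying NPC1 promoter–luciferase, plated in Opti-MEM with 10% FBS for 2 h, were exposed to compound in DMSO for 24 h at 37 °C; luciferase reagent was added for 10 min and luminescence read.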
Starred values were filed as active, the others as inactive; ? = inconclusive; . = not tested or not shown; [ ] = another dose, or the depositor's remark. The call rests on the fitted dose curve; in most records, active means well fitted curve in the direction sought with a large enough effect; inconclusive means small, poorly fitted or top-dose-only effect, or another doubt; inactive means no such curve, though single readings can be large; an effect the other way counts as inactive or inconclusive. Potency means the concentration at half of the fitted maximal effect.

SMILES	Rab9 promoter act	SMN2 splice enh	ELG1 genotox	FLuc modulator	KinaseGlo FLuc	NPC1 promoter act
CCC(=O)N(Cc1cc2ccccc2[nH]c1=O)C(C)C	16%	-34%	23µM*	0%	2%	-4%
CCc1nc2ccc(C(=O)N3CCN(CC)CC3)cc2nc1CC	0%	.	1%	1%	.	-3%
C#CCOc1ccc(/C=C2/C(=O)N(c3cccc(C(=O)O)c3)N=C2C)cc1OC	-1%	.	10%	12µM*	.	-1%
CC(C)Oc1cccc(C(=O)C2CCCN(C(=O)CCc3cnn(C)c3)C2)c1 (stereo not drawn)	3.5µM*	.	?	?	.	?
COc1ccc(C(CNC(=O)c2oc3ccc(Cl)cc3c2C)N2CCCCC2)cc1 (stereo not drawn)	-3%	3%	1%	1%	.	-2%
CCc1cc2c(=O)c(-c3ccc4c(c3)OCCO4)coc2cc1OC(=O)c1ccco1	2µM*	?	1.5µM*	1.1µM*	1%	1.8µM*
Cc1cc(C)c2c(n1)sc1c(=O)n(-c3cc(Cl)ccc3C)nnc12	.	-6%	.	7%	.	.
O=c1c2ccccc2cnn1-c1nc2ccccc2[nH]1	?	.	-8%	0.17µM*	2µM*	0.1µM*
Cn1cccc1C(=O)N/N=C/c1c(Cl)cccc1Cl	2.8µM*	.	16µM*	11µM*	.	2.5µM*
COc1ccc(-n2ncc3c(N4CCN(c5cccc(C)c5C)CC4)ncnc32)cc1	-1%	.	1%	0%	.	-10%
CC(C)c1ccc(NC(=O)CCc2ccccc2)cc1	?	.	?	24µM*	.	26%
Cc1ccc(CNC(=O)CCc2c(C)nc3nc(C)nn3c2C)cc1	.	5%	.	-6%	.	.
Cc1ccc(C)c(NC(=O)c2cc(-c3cc(C)ccc3O)n[nH]2)c1	26%	.	?	3µM*	.	2µM*
O=C(Nc1ccc2c(c1)CCCN2C(=O)c1ccccc1)c1ccccc1	?	.	-6%	13µM*	.	26%
Cc1c(C(=O)N2CCC(C)CC2)c(S(=O)(=O)N2CCN(c3ccc(Cl)cc3)CC2)c(C)n1C	.	.	.	-10%	.	.
Cc1csc(NC(=O)c2cc3ccccc3o2)n1	1.4µM*	.	?	0.95µM*	.	?
CCOc1cccc(-c2nnc3sc(-c4cccs4)nn23)c1	6%	-21%	5%	1%	1%	-3%
CCN(CC(=O)Nc1ccc(NC(C)=O)cc1)C(=O)c1cn(-c2ccccc2)nc1-c1cccs1	-3%	.	-7%	21µM*	.	0%
CCOc1ccccc1NC(=O)CSc1ccc2nnc(CCNS(=O)(=O)c3ccccc3)n2n1	.	.	.	-2%	.	.
O=C(NC1CC(=O)N(c2ccc(Cl)cc2)C1)c1cccs1 (stereo not drawn)	.	.	.	-7%	.	.
COc1ccc(-n2ccn(CC(=O)Nc3ccccc3C(F)(F)F)c(=O)c2=O)cc1OC	.	.	.	-6%	.	.
CCOc1ccc(NC(=O)C(C)n2c(=O)cc(-c3ccccc3)c3c(C)nn(C)c32)cc1 (stereo not drawn)	.	.	.	-3%	.	.
COc1cc(OC)cc(C(=O)N2CCCc3ccccc32)c1	-1%	.	7%	?	0%	3%
CC(C)(C)n1cnc2cc(NCc3ccccc3O)ccc21	8%	.	17%	12µM*	.	28%
Cc1ccc2[nH]cc(C(=O)NCc3cccs3)c(=O)c2c1	-2%	-24%	-3%	-13%	1%	-7%
SMILES	Rab9 promoter act	SMN2 splice enh	ELG1 genotox	FLuc modulator	KinaseGlo FLuc	NPC1 promoter act
O=C(NCC1CC1(Cl)Cl)Nc1ccc(Cl)c(Cl)c1 (stereo not drawn)	?	.	-4%	17µM*	.	?
COCC(C)N=C1SCCN1Cc1ccccc1 (stereo not drawn)	-3%	.	0%	2%	.	1%
CSc1ccccc1C(=O)Nc1nc2ccccc2[nH]1	4.5µM*	14µM*	?	?	-3%	3.2µM*
COc1ccc(-c2cc(C(=O)NNC(=O)c3csc(N4CCOCC4)n3)c3ccccc3n2)cc1OC	5%	.	-26%	9.5µM*	.	0%
CC1CCN(c2oc(-c3cccs3)nc2S(=O)(=O)c2ccc(Cl)cc2)CC1	.	-2%	.	-2%	.	.
Cc1cc2nn(-c3ccccc3)nc2cc1NC(=O)Cc1ccc(Cl)cc1	.	?	.	-6%	.	.
Cc1cc(C)c(/C=C/c2onc(C)c2S(=O)(=O)N2CCC(C(=O)N3CCN(c4ccccc4)CC3)CC2)c(C)c1	.	.	.	5%	.	.
O=C(Nc1ccc(N2CCOCC2)cc1)c1cc2ccccc2o1	1.8µM*	2.8µM*	?	5.4µM*	-13%	3.5µM*
Cc1ccc(/C=C/c2nc3ccccc3s2)s1	?	-18%	0.52µM*	0.3µM*	?	15%
CCN(Cc1ccccc1)C(=O)c1c(C)oc2ncn(C)c(=O)c12	.	.	.	-1%	.	.
Cc1ccc(-n2nc3ccc(NC(=O)c4cc5ccccc5o4)cc3n2)cc1	.	22%	.	-5%	.	.
Cc1ccc(Cl)cc1NCc1nnc2n1CCCCC2	.	.	.	1%	.	.
COc1ccccc1N=Cc1c(C)[nH]n(-c2ccc(C)cc2C)c1=O	-4%	.	-4%	0%	-3%	-1%
COc1ccc(OCC(=O)N/N=C/c2ccsc2)cc1	-5%	6%	3%	?	-5%	0%
O=C(NC(=O)c1ccccc1O)c1ccc2c(c1)CCO2	?	.	?	1.2µM*	.	1.4µM*
Cc1ccc(C(=O)Nn2c(O)c(C=C3N=c4ccccc4=N3)sc2=S)cc1	6%	29%	5%	?	-2%	0%
O=C(NCc1cn2ccccc2n1)c1ccco1	3%	15%	23%	-5%	-4%	7%
CCOC(=O)NC(=O)CSc1nc(C)cc(C(F)(F)F)c1C#N	21%	3%	13%	-12%[2.3 µM]	-1%	22%
O=S(=O)(Nc1ccc2nc(-c3ccc(Br)o3)[nH]c2c1)c1ccccc1	2.8µM*	9%	16%	15µM*	-3%	2.8µM*
COc1ccccc1C(=O)Nc1ccncc1	-4%	.	0%	6%	.	-1%
CC(C)(C)c1ccc(C(=O)NNC(=O)c2ccncc2)cc1	11%	.	3%	19µM*	.	9%
COc1cc(NC(=O)/C=C/c2ccccc2)c(C(=O)O)cc1OC	7%	.	15%	6µM*	.	4%
Cc1nc(-c2cccc(NC(=O)c3cccs3)c2)cs1	-4%	12%	0%	24µM*	1%	8%
O=C(NCCc1ccccc1)C(=O)Nc1cccc(Br)c1	.	-2%	.	0%	.	.
CN(C)c1ccc(C(=O)Nc2c(C(=O)NC(C)(C)C)oc3ccccc23)cc1	.	.	.	-11%	.	.
CN(C)C(=O)Nc1cnc2ccccc2c1	3%	0%	6%	-14%	9%	-1%
